Results filed as inconclusive are left out. Active and inactive are the calls of the source. Calls follow the shape of the dose curve; as a rule, active = well fitted curve in the direction sought with a large enough effect; inconclusive = small, poorly fitted or top-dose-only effect, or another doubt; inactive = no such curve, though single readings can be large; an effect the other way counts as inactive or inconclusive.
Legend:
[1] = S16 Schwann cell viability assay (CellTiter-Glo assay) (AID 624031);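 also: cellular ATP luminescence as a viability measure; nearly all actives have a fitted effect of over 70% in size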
Summary of the method: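 Native S16 rat Schwann cells, 500-750 cells/well in DMEM with 10% FBS, dosed with compound after overnight culture and incubated 24h at 37 degree Celsius/5% CO2. Viability by CellTiter-Glo luminescence; % activity normalized to no-cell wells and DMSO-treated cells.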

AS120 = test: qHTS profiling for inhibitors of Plasmodium falciparum proliferation (AID 504749); also: nearly all actives have a fitted effect of over 60% in size; also: potency is read from the fitted curve at half-maximal effect; conditions: P. falciparum in erythrocytes, SYBR Green DNA, 72 h; series mostly up to 12.8 µM
Summary of the method: (§1)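 P. falciparum-infected erythrocytes (0.3% parasitemia, 2.5% hematocrit) incubated with compound 72 h at 37 C, 5% CO2. Parasite DNA detected by SYBR Green after lysis, overnight at room temperature; normalised to 0.29 uM artemisinin and DMSO.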

C2A = test: as above; conditions: P. falciparum in erythrocytes, SYBR Green DNA, 72 h; series mostly up to 12.8 µM
Summary of the method: as §1

CP191 = test: as above; conditions: P. falciparum in erythrocytes, SYBR Green DNA, 72 h; series mostly up to 12.8 µM
Summary of the method: as §1

CP192 = test: as above; conditions: P. falciparum in erythrocytes, SYBR Green DNA, 72 h; series mostly up to 12.8 µM
Summary of the method: as §1

CP194 = test: as above; conditions: P. falciparum in erythrocytes, SYBR Green DNA, 72 h; series mostly up to 12.8 µM
Summary of the method: as §1

CP203 = test: as above; conditions: P. falciparum in erythrocytes, SYBR Green DNA, 72 h; series mostly up to 12.8 µM
Summary of the method: as §1

CP211 = test: as above; conditions: P. falciparum in erythrocytes, SYBR Green DNA, 72 h; series mostly up to 12.8 µM
Summary of the method: as §1

CP256 = test: as above; conditions: P. falciparum in erythrocytes, SYBR Green DNA, 72 h; series mostly up to 12.8 µM
Summary of the method: as §1

CP260 = test: as above; conditions: P. falciparum in erythrocytes, SYBR Green DNA, 72 h; series mostly up to 12.8 µM
Summary of the method: as §1

CP268 = test: as above; conditions: P. falciparum in erythrocytes, SYBR Green DNA, 72 h; series mostly up to 12.8 µM
Summary of the method: as §1

CP269 = test: as above; conditions: P. falciparum in erythrocytes, SYBR Green DNA, 72 h; series mostly up to 12.8 µM
Summary of the method: as §1

CP286 = test: as above; conditions: P. falciparum in erythrocytes, SYBR Green DNA, 72 h; series mostly up to 12.8 µM
Summary of the method: as §1

CP291 = test: as above; conditions: P. falciparum in erythrocytes, SYBR Green DNA, 72 h; series mostly up to 12.8 µM
Summary of the method: as §1

CP305 = test: as above; conditions: P. falciparum in erythrocytes, SYBR Green DNA, 72 h; series mostly up to 12.8 µM
Summary of the method: as §1

CP315 = test: as above; conditions: P. falciparum in erythrocytes, SYBR Green DNA, 72 h; series mostly up to 12.8 µM
Summary of the method: as §1

CP325 = test: as above; conditions: P. falciparum in erythrocytes, SYBR Green DNA, 72 h; series mostly up to 12.8 µM
Summary of the method: as §1

CP329 = test: as above; conditions: P. falciparum in erythrocytes, SYBR Green DNA, 72 h; series mostly up to 12.8 µM
Summary of the method: as §1

ICS = test: as above; conditions: P. falciparum in erythrocytes, SYBR Green DNA, 72 h; series mostly up to 12.8 µM
Summary of the method: as §1

TAB113 = test: as above; conditions: P. falciparum in erythrocytes, SYBR Green DNA, 72 h; series mostly up to 12.8 µM
Summary of the method: as §1

Measured: Potency

CCC(C)C(=O)OC1CC(O)C=C2C=CC(C)C(CCC(O)CC(O)CC(=O)O)C21 (stereo unspecified)
inactive: all assays above

CCCCCCCCCc1ccc(OCCOCCOCCOCCOCCOCCOCCOCCOCCO)cc1
inactive: C2A | CP192 | CP260 | CP268 | CP286 | CP291 | CP305 | CP315 | CP325 | CP329 | TAB113

CCC(=O)O[C@@]1(C(=O)CCl)C(C)CC2C3CCC4=CC(=O)C=C[C@@]4(C)[C@]3(F)C(O)C[C@]21C (stereo partly specified)
active: AS120 10000 nM | CP194 15100 nM | CP203 13500 nM | CP260 10000 nM | ICS 10000 nM
inactive: [1]

C[C@@]12CCC(=O)C=C1C=CC1C2CC[C@]2(C)C1CC[C@@]21CCC(=O)O1 (stereo partly specified)
not listed: C2A | ICS
inactive: all other assays above

CC(=O)OCC(=O)[C@@]12OC3(CCCC3)OC1CC1C3CCC4=CC(=O)C=C[C@@]4(C)[C@]3(F)C(O)C[C@]12C (stereo partly specified)
active: AS120 11200 nM | ICS 12600 nM
not listed: CP191 | CP203 | CP260 | CP286 | TAB113
inactive: all other assays above

NC(CCC(=O)N[C@@H](CS)C(=O)NCC(=O)O)C(=O)O (stereo partly specified)
inactive: CP315
active: C2A 10000 nM | CP191 8910 nM | CP256 8910 nM | CP260 7940 nM | CP269 15100 nM | ICS 1260 nM | TAB113 7940 nM

CCOC(=O)C1=CC(OC(CC)CC)C(NC(C)=O)C(N)C1 (stereo unspecified)
not listed: [1] | ICS
inactive: all other assays above

CC1(C)S[C@H]2C(NC(=O)[C@@H](N)c3ccc(O)cc3)C(=O)N2[C@@H]1C(=O)O (stereo partly specified)
not listed: TAB113
inactive: all other assays above

COC1OC(CO)C(OC2OC(C(=O)O)C(OC3OC(COS(=O)(=O)O)C(OC4OC(C(=O)O)C(OC5OC(CO)C(OC6OC(C(=O)O)C(OC7OC(COS(=O)(=O)O)C(OC8OC(C(=O)O)=C[C@H](O)C8OS(=O)(=O)O)C(O)C7NC(C)=O)[C@@H](O)C6O)C(O)C5NC(C)=O)[C@@H](O)C4O)C(O)C3NC(C)=O)[C@@H](O)C2O)C(O)C1NC(C)=O (stereo partly specified)
active: CP191 11200 nM | ICS 12600 nM | TAB113 14100 nM
not listed: AS120 | C2A | CP256 | CP260 | CP286
inactive: all other assays above

CCC1OC(=O)C(C)[C@@H](O[C@H]2C[C@@](C)(OC)C(O)C(C)O2)C(C)[C@@H](O[C@@H]2OC(C)CC(N(C)C)C2O)[C@@](C)(O)CC(C)C(=O)[C@@H](C)C(O)[C@]1(C)O (stereo partly specified)
inactive: all assays above

C[C@@]12C=CC(=O)C=C1CCC1C3CC(O)[C@@](O)(C(=O)CO)[C@]3(C)CC(O)[C@]12F (stereo partly specified)
inactive: all assays above

C=Cc1c(C)/c2[n-]/c1=C\c1[n-]c(c(CC)c1C)/C=c1\[n-]c3c(c1C)C(=O)C(C(=O)[O-])C=3c1[n-]c(c(C)c1CCC(=O)[O-])\C=2.[Cu].[Na+].[Na+] (stereo unspecified)
inactive: [1] | C2A | CP211 | CP256 | CP268 | CP269 | CP286 | CP291 | CP305 | CP325 | CP329

CO[C@]12C(COC(N)=O)C3=C(C(=O)C(C)=C(N)C3=O)N1CC1NC12 (stereo partly specified)
active: AS120 562 nM | C2A 1260 nM | CP191 891 nM | CP211 19000 nM | CP256 5010 nM | CP286 501 nM | ICS 355 nM | TAB113 891 nM

CCC1OC(=O)CC(O)C(C)[C@@H](O[C@@H]2OC(C)[C@H](O[C@@H]3C[C@@](C)(O)C(O)C(C)O3)C(N(C)C)C2O)[C@H](CC=O)CC(C)C(=O)/C=C/C(C)=C/[C@@H]1COC1OC(C)C(O)C(OC)[C@@H]1OC (stereo partly specified)
active: CP256 1410 nM | CP260 1120 nM | CP286 1000 nM | ICS 2820 nM
inactive: [1]

OCC1OC(n2cnc3c(=S)nc[nH]c32)C(O)C1O (stereo unspecified)
inactive: all assays above

OCC1O[C@H](OC2C(CO)O[C@@](O)(CO)C2O)C(O)C(O)C1O (stereo partly specified)
inactive: all assays above

COc1ccc(-c2cc(=O)c3c(O)cc(O[C@H]4OC(COC5OC(C)C(O)C(O)[C@H]5O)C(O)C(O)C4O)cc3o2)cc1O (stereo partly specified)
not listed: CP291
inactive: all other assays above

COC1CC(O[C@H]2/C(C)=C/CC3CC(C[C@]4(CCC(C)C(C5CCCCC5)O4)O3)OC(=O)[C@H]3C=C(C)/C(=N/O)C4OC/C(=C\C=C\[C@@H]2C)[C@@]43O)OC(C)C1O (stereo partly specified)
active: CP191 10000 nM | ICS 12600 nM
not listed: AS120 | C2A | CP256 | CP260 | CP286 | TAB113
inactive: all other assays above

CC(C)Oc1ccc2c(=O)cc(-c3ccccc3)oc2c1
inactive: all assays above

COc1ccc(CC(N)C(=O)NC2C(CO)OC(n3cnc4c(N(C)C)ncnc43)C2O)cc1 (stereo unspecified)
active: AS120 891 nM | C2A 891 nM | CP191 891 nM | CP192 1070 nM | CP194 1070 nM | CP203 1510 nM | CP211 478 nM | CP256 1000 nM | CP260 891 nM | CP268 1510 nM | CP269 757 nM | CP286 891 nM | CP291 1070 nM | CP305 1200 nM | CP315 849 nM | CP325 1070 nM | CP329 1070 nM | ICS 316 nM | TAB113 1000 nM

CC(=O)N[C@@H]1C(O)OC(CO)C(O)C1O (stereo partly specified)
inactive: all assays above

From PubChem BioAssay (NCATS)
